PubChem BioAssay (NCI)
About 79,000 compounds went through this panel and 15% of them were active in at least one assay; those are over-represented in the sample as a whole. Values without a mark were called inactive. The source made the active and inactive calls. Rule as the data show it: active = growth inhibition above about 70%; inactive = the rest.

Experiments:
[1] = NCI Yeast Anticancer Drug Screen. Data for the rad50 strain (AID 155);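 also: 0% = growth of vehicle-only cultures of the same strain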; details: S. cerevisiae rad50 strain growth inhibition, hits give high values
How it was run: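 Readout: growth inhibition relative to vehicle-treated cultures. Compound exposure was carried out in a genetically defined yeast strain deficient in DNA damage repair.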

[2] = NCI Yeast Anticancer Drug Screen. Data for the mec2-1 strain (AID 157); details: S. cerevisiae mec2-1 strain, hits give high values
How it was run: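 Strain: mec2-1 (DNA repair/cell cycle alteration). Compound exposure, then growth measured; inhibition expressed relative to vehicle.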

[3] = NCI Yeast Anticancer Drug Screen. Data for the sgs1 mgt1 strain (AID 161);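 also: 0% = growth of cultures given vehicle only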; details: S. cerevisiae sgs1 mgt1 strain, hits give high values
How it was run: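 Inhibition of yeast growth, normalised to vehicle-treated controls, is reported for a strain bearing genetic alterations in DNA damage repair.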

[4] = NCI Yeast Anticancer Drug Screen. Data for the cln2 rad14 strain (AID 165);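 also: 0% = growth equal to vehicle treated cultures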; details: S. cerevisiae cln2 rad14 strain, hits give high values
How it was run: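 Compounds are applied to the cln2 rad14 yeast strain, and growth is then compared with that of vehicle-treated cultures to give inhibition.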

[5] = NCI Yeast Anticancer Drug Screen. Data for the bub3 strain (AID 167); details: S. cerevisiae bub3 mutant strain, hits give high values
How it was run: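 Readout: yeast growth inhibition, expressed relative to vehicle-only wells. The test organism is a mutant strain from a panel with lesions in DNA repair or checkpoint genes.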

[6] = NCI Yeast Anticancer Drug Screen. Data for the mlh1 rad18 strain (AID 175); details: S. cerevisiae mlh1 rad18 strain growth inhibition, hits give high values
How it was run: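 Read-out is yeast growth inhibition, calculated against vehicle-only controls. The compound was applied to a strain engineered with DNA damage repair alterations.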

[7] = at 5.0 µM (retest, dose inferred, filed as 0.5)
[8] = at 50.0 µM (retest, dose inferred, filed as 5.0)

SMILES	growth inhibition [1, 7]	growth inhibition [1, 8]	growth inhibition ([1]; at 50.0 µM)	growth inhibition [2, 7]	growth inhibition [2, 8]	growth inhibition ([2]; at 50.0 µM)	growth inhibition [3, 7]	growth inhibition [3, 8]	growth inhibition ([3]; at 50.0 µM)	growth inhibition [4, 7]	growth inhibition [4, 8]	growth inhibition ([4]; at 50.0 µM)	growth inhibition [5, 7]	growth inhibition [5, 8]	growth inhibition ([5]; at 50.0 µM)	growth inhibition [6, 7]	growth inhibition [6, 8]	growth inhibition ([6]; at 50.0 µM)
O=[N+]([O-])c1ccccc1Oc1ccc([N+](=O)[O-])c(C(F)(F)F)c1	-4%	83% (active)	80.1% (active)	-2%	74% (active)	82.7% (active)	0%	-24%	92.5% (active)	-8%	45%	45.9%	2%	92% (active)	95.3% (active)	-1%	90% (active)	92.7% (active)
Cc1ccc(/C=C2\CCC/C(=C\c3ccc(O)c(CN4CCCCC4)c3)C2=O)cc1	16%	22%	6.8%	4%	15%	-15.2%	0%	25%	70.9% (active)	7%	27%	42.1%	-34%	28%	66.5%	9%	18%	84% (active)
C(=C\c1cccc2ccccc12)/c1ccncc1	8%	97% (active)	98.9% (active)	-19%	99% (active)	99.2% (active)	-14%	98% (active)	99.2% (active)	-2%	96% (active)	99% (active)	4%	97% (active)	98.5% (active)	–	–	–
O=C(Nc1ccc(Cl)cc1)OCC1C2C=CC(C2)C1CO (stereo not drawn)	6%	95% (active)	86.8% (active)	-1%	97% (active)	75.7% (active)	2%	97% (active)	98.4% (active)	2%	89% (active)	66.5%	-3%	92% (active)	92.9% (active)	–	–	–
CSc1cc2c(cc1N)Cc1ccccc1-2	3%	71% (active)	85.4% (active)	8%	88% (active)	90.8% (active)	3%	30%	97% (active)	1%	50%	88.7% (active)	-1%	91% (active)	97.3% (active)	6%	89% (active)	97.3% (active)
CCCc1cc2c(cc1COc1ccccc1C(=O)O)OCO2	-1%	49%	56.4%	-4%	52%	59.8%	-7%	25%	38.4%	-2%	51%	33.4%	-6%	31%	25.4%	–	–	–
O=C1C=CC(=O)N1c1ccc(Cl)cc1	79% (active)	97% (active)	91.6% (active)	79% (active)	99% (active)	93.1% (active)	95% (active)	100% (active)	92.8% (active)	54%	101% (active)	84.8% (active)	101% (active)	100% (active)	92.1% (active)	–	–	–
O=C(CC(=O)c1ccccc1)CC(=O)c1ccccc1	31%	81% (active)	87.7% (active)	24%	85% (active)	68.5%	38%	85% (active)	74.7% (active)	31%	55%	65.9%	44%	95% (active)	88.7% (active)	–	–	–
CN(C)Cc1cc(N=Nc2ccc(Cl)c(Cl)c2)ccc1O	-16%	46%	86.5% (active)	-11%	31%	64.4%	-20%	44%	82.7% (active)	-31%	34%	71.8% (active)	-33%	40%	88.5% (active)	0%	56%	84.7% (active)
O=[N+]([O-])/C(C=Nc1ccccc1)=C/Nc1ccccc1	-17%	51%	71.5% (active)	-10%	33%	67.3%	2%	46%	83.5% (active)	-6%	48%	37.5%	16%	73% (active)	31.6%	-15%	83% (active)	76.6% (active)
CC(C)=CC1C(COC(=O)CCl)C1(C)C (stereo not drawn)	-6%	8%	1.85%	3%	0%	44.8%	-2%	3%	-12.3%	0%	-11%	-29.4%	2%	-5%	36.1%	-2%	5%	-23.6%
